# D2 antagonist: HTS Assay for Allosteric Antagonists of the Human D2 Dopamine Receptor: Primary Screen for Antagonists | D(2) dopamine receptor (Homo sapiens), P14416 | HEK293 TREx D2 cells, calcium flux, dopamine EC80 | 2% of 340,000 active | inhibition, % at 10 µM; in the data active = inhibition above about 30%; inactive = below that, where a call was filed; note: 0% is about no effect
#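 In this primary screen, negative modulation is detected by tracking calcium flux after an EC80 dopamine challenge in inducible HEK293 T-REx D2 cells preexposed to test compound for 180 s.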
# D2 ag-1: Beta-Arrestin HTS for Positive Allosteric Modulators of the Human D2 Dopamine Receptor: Agonists. D(2) dopamine receptor (Homo sapiens), P14416. DiscoveRx PathHunter D2 beta-arrestin, luminescence, 90 min; 100% = 57 uM dopamine signal. activation, % (no concentration beside the values). 0.084% of 360,000 active; in the data active = activation above about 40%; inconclusive = between about 15% and that limit
#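 Agonist mode: compounds alone added to overnight-plated D2 PathHunter cells for 90 min at 37 C, with 57 uM final dopamine (EC100) defining full response. Beta-arrestin recruitment detected by chemiluminescent reagent, read after 1 h at ambient temperature.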
# D2 ag-2: HTS Assay for Allosteric Agonists of the Human D2 Dopamine Receptor: Primary Screen for Agonists; 0.53% of 340,000 active; AID 485358, 2010; activation, % at 2 µM; HEK293 T-REx D2 cells, calcium flux agonist mode;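 active = activation over 3 SD above normal in the single-dose calcium agonist read, cut at about 30% in these data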; note: 0% is about no effect
#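 Tetracycline-induced HEK293 Trex cells with D2 receptor force-coupled to calcium signaling, plated overnight at 30 C and loaded with no-wash calcium dye. Calcium flux read kinetically for 180 s after compound addition; responses flag agonists.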
# D2 PAM-1: Beta-Arrestin HTS for Positive Allosteric Modulators of the Human D2 Dopamine Receptor: Potentiators | AID 624464, 2012 | DiscoveRx D2 beta-arrestin cells, luminescence, 90 min; 100% = 57 uM dopamine signal | 0.23% of 360,000 active | potentiation, % (test concentration not listed) | D(2) dopamine receptor (Homo sapiens), P14416; in the data active = potentiation above about 50%; inconclusive = mostly about 30% to 49%
#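 D2 cells co-treated with compound plus 50 nM dopamine (EC20) for 90 min at 37 deg C to detect potentiation. Beta-arrestin recruitment was read as enzyme-fragment luminescence after 1 h at ambient temperature. Full response was set by 57 uM dopamine.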
# D2 PAM-2: HTS Assay for Positive Allosteric Modulators of the Human D2 Dopamine Receptor: Primary Screen for Potentiators | D(2) dopamine receptor (Homo sapiens), P14416 | AID 485347, 2010 | HEK293 T-REx D2, calcium flux, EC20 dopamine potentiation | potentiation, % at 10 µM | 0.34% of 340,000 active;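 active = potentiation over 3 SD above the plate norm, cut at about 30% in these data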; note: 0% is about no effect
#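 Cells plated with tetracycline inducer and held overnight at 30 C; calcium dye loaded 30–90 min at room temperature; baseline taken, compound added and read 180 s; EC20 dopamine then added and read 180 s.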
# D3 arrestin ag: qHTS of D3 Dopamine Receptor Agonist: D3 Dopamine Receptor B-arrestin Agonist Confirmatory Assay; shares compounds with D2 ag-2; Potency, µM (series often up to 76.9 µM), inactives show at the highest dose activation, hits mostly activators; DiscoveRx D3 beta-arrestin cells, luminescence, 90 min; 4% of 2,300 active; AID 720506, 2013;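 note: potency is the fitted concentration of half-maximal effect; 100% = dopamine control response; nearly all actives have a fitted effect of over 70% in size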
# Target sequence (P35462 whole entry, looked up): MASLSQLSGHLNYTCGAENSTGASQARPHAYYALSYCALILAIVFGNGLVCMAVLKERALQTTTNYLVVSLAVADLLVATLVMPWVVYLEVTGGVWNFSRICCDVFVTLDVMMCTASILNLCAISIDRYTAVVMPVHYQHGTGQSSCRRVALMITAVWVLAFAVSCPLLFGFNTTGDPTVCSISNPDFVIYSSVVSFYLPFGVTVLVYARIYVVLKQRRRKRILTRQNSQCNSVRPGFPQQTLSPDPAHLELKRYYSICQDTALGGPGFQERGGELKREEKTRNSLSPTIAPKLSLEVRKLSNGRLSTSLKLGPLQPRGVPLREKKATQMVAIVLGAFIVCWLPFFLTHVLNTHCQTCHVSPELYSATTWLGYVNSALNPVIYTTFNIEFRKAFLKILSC
# D2 ag-3: qHTS of D3 Dopamine Receptor Agonist: D2 Dopamine Receptor B-arrestin Agonist Counterscreen; shares compounds with D2 ag-2; DiscoveRx PathHunter D2 beta-arrestin, luminescence, 90 min; response scale: percent relative to full dopamine signal; Potency, µM (doses to about 76.9 µM), for inactives: at the top dose activation, usual class: activators; 5.9% of 2,300 active; note: potency is the fitted concentration of half-maximal effect; % of control where 0% means no effect; nearly all actives have a fitted effect of over 70% in size
# Numbers without * were called inactive; ? = inconclusive; / = no result shown; ! = not confirmed by another sample. In the library only some 2.4% were active in any assay of this set; here they are far more common. Unless noted, calls come from the whole dose curve; as a rule, active = well fitted activation curve with a large enough effect; inconclusive = small, poorly fitted or top-dose-only effect; inactive = flat fitted curve, though single readings scatter.
SMILES,D2 antagonist,D2 ag-1,D2 ag-2,D2 PAM-1,D2 PAM-2,D3 arrestin ag,D2 ag-3
CCCC(c1nnnn1Cc1ccc(OC)cc1)N1CCN(c2ccccc2)CC1 (stereo not drawn),8,?,45*,-5,-10,-5%,?
Cc1cc(NCc2ccc(F)cc2)nc2cc(Cl)ccc12,20,12,0,-6,-12,-13%,-2%
O=C(C1CCCN1S(=O)(=O)c1cccc2cccnc12)N1CCN(c2ccccc2)CC1 (stereo not drawn),7,-3,8,-6,5,-19%,-4%
CC1CCCC(NC(=O)COC(=O)/C=C/c2ccco2)C1C (stereo not drawn),2,6,0,-3,8,/,/
CCCN(CC(=O)Nc1ccc(Cl)cc1Cl)C(=O)/C=C/c1ccco1,17,1,42*,-17,-17,-3%,0%
COC(=O)c1ccc(NC(=O)CN2CCN(c3ccccn3)CC2)cc1,68*,46*,64*,13,-22,-3%,?
Cc1cccc(C)c1NC(=O)NCCCN1CCN(c2ccccc2)CC1,72*,?,74*!,-12,-29,?,?
CCOc1ccccc1N1CCN(CC(O)COc2ccc3c(C)cc(=O)oc3c2)CC1 (stereo not drawn),65*,13,55*,-6,-14,-4%,14%
CCC1CCc2c(sc(NC(=O)C3CC=CCC3C(=O)O)c2C#N)C1 (stereo not drawn),29,?,62*,8,-19,16µM*,?
COc1ccc(CCNC(=O)CNCC(c2ccccc2)N(C)C)cc1OC (stereo not drawn),-2,7,33*,-7,-14,8%,11%
O=[N+]([O-])c1ccc(C(O)CN2CCN(c3ccccc3)CC2)cc1 (stereo not drawn),46*,?,60*,-4,-20,?,?
CC[n+]1c(/C=C/C=C/N(C(C)=O)c2ccccc2)sc2cc(OC)ccc21,15,12,73*,-30,-14,21%,?
CC(C)C(=O)N1c2nc(C(C)C)nn2C2(CCCCC2)[C@@H]2CCCC[C@@H]21,/,/,/,/,0,/,/
CCOc1ccc2cc(-c3nnc(Nc4ccccc4F)s3)c(=O)oc2c1,/,/,1,/,0,/,/
CCCCN(CC)CCCNC(=O)CC1Oc2ccccc2NC1=O (stereo not drawn),87*,53*,81*,?,-18,?,50µM*
Cn1c(=O)c(=O)n(C)c2cc(S(=O)(=O)Nc3ccc(Cl)c(C(F)(F)F)c3)ccc21,/,/,0,/,-1,/,/
CN(CC(=O)Nc1ccccc1C(F)(F)F)C(=O)c1ccccc1Sc1ccccc1C#N,-7,3,0,-3,5,/,/
COC(=O)C1CCN(Cc2cn(-c3ccccc3)nc2-c2ccc3c(c2)OCO3)CC1,82*,-2,41*,-15,-20,-3%,1%
O=C(CN1CCN(C(=O)c2ccco2)CC1)Nc1ccc(Cl)c(S(=O)(=O)N2CCOCC2)c1,-1,-5,45*,7,-16,?,11%
COc1ccc(NC(=O)c2ccc(-c3cccc(Cl)c3C)o2)cc1,/,/,0,/,-8,/,/
O=C(c1ccccc1Cl)N1CCCCC1CCN1CCCCC1 (stereo not drawn),/,/,-1,/,-5,/,/
COc1cc2ccccc2nn1,-5,-2,1,-6,12,/,/
Cc1[nH]nc2c1C(c1ccsc1)C1=C(CC(C)(C)CC1=O)N2 (stereo not drawn),10,-3,42*,-14,-4,-10%,-6%
O=C(COc1coc(CN2CCN(c3ccccc3F)CC2)cc1=O)NC1CCCCC1,19,15,1,2,-8,12%,16%
CC1CCN(c2ccc(C(F)(F)F)cc2N)CC1,8,-1,0,-8,0,/,/
SMILES,D2 antagonist,D2 ag-1,D2 ag-2,D2 PAM-1,D2 PAM-2,D3 arrestin ag,D2 ag-3
O=C1C2CCCCN2C(=O)N1CCCCN1CCN(c2ccc(F)cc2)CC1 (stereo not drawn),11,-5,0,-4,-24,/,/
Oc1c(CN2CCN(c3ccccn3)CC2)cc(Cl)c2cccnc12,89*,-16,83*,-63,-31,-21%,?
O=C(/C=C/c1ccc(F)cc1)NC(=S)N1CCN(c2ccccn2)CC1,-15,5,35*,-7,-21,5%,11%
COc1ccc(C2(CCN)CC(C)N(C)CC2C)cc1 (stereo not drawn),23,0,31*,-14,-17,-4%,3%
CCOC(=O)c1ccccc1NC(=O)CSc1nc2ncccc2[nH]1,/,/,/,/,4,/,/
CCCCN(C=O)c1c(CC)nc2ccc(C(=O)N(C)Cc3ccccc3)cn12,/,-1,/,-5,/,/,/
COc1cc(-c2ccno2)ccc1S(=O)(=O)N1CCN(c2ccc(F)cc2)CC1,/,/,0,/,2,/,/
Cn1c(N2CCN(c3ccccn3)CC2)nc2c1c(=O)n(Cc1ccc(Cl)cc1)c(=O)n2C,49*,5,47*,-7,-10,18%,?
ClCc1csc(-c2ccc(Cl)cc2)n1,29,-7,0,-10,-12,/,/
COc1ccc(CCCc2nnc(SCC(=O)Nc3ccc(Cl)cc3)o2)cc1,/,/,/,/,10,/,/
COc1cc(/C=C/C(O)=C/C(=O)/C=C/c2ccc(O)cc2)ccc1O,-12,-5,48*,-6,-12,-8%,-4%
C[C@H](NS(=O)(=O)c1ccc(Cl)cc1)C(=O)OCC(=O)Nc1cc(S(=O)(=O)N2CCOCC2)ccc1Cl,/,5,/,-9,/,/,/
Cc1cccc(N2CCN(C(=O)c3ccccc3SCC(=O)N3CCCC3)CC2)c1C,7,3,-1,-6,2,/,/

# Compound activity deposited in PubChem BioAssay by National Center for Advancing Translational Sciences (NCATS).
